Shown are actives, neighbours in structure and some others; about 9.5% of the full set was active somewhere.
Tau fluor counter = Counterscreen qHTS for Inhibitors of Tau Fibril Formation, Fluorescence Polarization; tau K18 P301L Alexa594 fluorescence, heparin fibrillization; hit rate 0.93% among 280,000; Potency, µM (top dose mostly 57.7 µM); further: nearly all actives have a fitted effect of over 55% in size
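Human K18 P301L tau (15 uM unlabeled plus 0.24 uM Alexa 594-labeled, final) in 100 mM sodium acetate pH 7 was mixed with compound and 20 uM heparin and incubated 6 hr at 37 C.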
Tau ThT inhib = qHTS for Inhibitors of Tau Fibril Formation, Thioflavin T Binding | hit rate 2.1% among 270,000 | recombinant tau K18 P301L (four-repeat tau fragment), heparin-induced fibrillization, ThT fluorescence | Potency, µM (series often up to 57.4 µM), usual class: inhibitors; further: nearly all actives have a fitted effect of over 55% in size
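K18 P301L tau (15 uM + 0.24 uM Alexa 594-tagged), heparin 20 uM, NaOAc pH 7, 6 h 37 C; ThT 30 uM, 1 h RT, ex 450/em 510 nm.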
ALDH1A1 inh = qHTS Assay for Inhibitors of Aldehyde Dehydrogenase 1 (ALDH1A1); Aldehyde dehydrogenase 1A1 (Homo sapiens), P00352; Purified ALDH1A1, NADH fluorescence, propionaldehyde substrate; Potency, µM (doses to about 75.3 µM), most hits filed as inhibitors; hit rate 7.3% among 220,000; active means well fitted inhibition curve with a large enough effect, not every such curve was filed as active; inconclusive means small, poorly fitted or top-dose-only effect, or another doubt; inactive means no such curve, though single readings can be large or run the other way
Tau fibril FP = qHTS for Inhibitors of Tau Fibril Formation, Fluorescence Polarization; Microtubule-associated protein tau (Homo sapiens), P10636; K18 P301L tau heparin fibrillization, Alexa594 FP, 6 h; Potency, µM (highest dose often 57.7 µM), hits mostly inhibitors; hit rate 0.39% among 280,000; AID 1468, 2008; further: nearly all actives have a fitted effect of over 55% in size
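Steps: dispense K18 P301L tau (15 uM plus 0.24 uM Alexa 594 tracer, final) in pH 7 sodium acetate; add compound; add heparin (20 uM final); incubate 6 hr, 37 C; add ThT (30 uM final); after 1 hr ambient, read FP.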
NPSR antagonist = qHTS Assay for Antagonists of the Neuropeptide S Receptor: cAMP Signal Transduction | Q6W5P4 | Potency, µM (top dose mostly 38.3 µM), usual class: inhibitors | AID 1461, 2008 | hit rate 1% among 220,000 | CHO-NPSR cells, cAMP TR-FRET, antagonist mode; further: nearly all actives have a fitted effect of over 50% in size
Target sequence (Q6W5P4 whole entry, looked up): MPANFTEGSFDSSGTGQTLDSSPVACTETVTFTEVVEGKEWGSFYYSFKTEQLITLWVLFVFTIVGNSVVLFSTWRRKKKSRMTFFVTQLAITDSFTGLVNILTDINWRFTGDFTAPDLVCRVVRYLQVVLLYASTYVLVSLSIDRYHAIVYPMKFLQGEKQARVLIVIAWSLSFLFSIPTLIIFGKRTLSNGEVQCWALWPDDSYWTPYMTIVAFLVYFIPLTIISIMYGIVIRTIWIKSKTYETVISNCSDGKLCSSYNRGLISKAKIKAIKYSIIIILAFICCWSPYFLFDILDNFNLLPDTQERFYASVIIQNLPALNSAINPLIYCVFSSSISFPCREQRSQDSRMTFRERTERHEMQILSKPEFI
HPGD inh = qHTS Assay for Inhibitors of HPGD (15-Hydroxyprostaglandin Dehydrogenase); 15-hydroxyprostaglandin dehydrogenase [NAD(+)] (Homo sapiens), P15428; purified HPGD, NADH fluorescence kinetic, PGE2 substrate; Potency, µM, actives largely listed as inhibitors; hit rate 4.3% among 150,000; active means well fitted inhibition curve with a large enough effect, not every such curve was filed as active; inconclusive means small, poorly fitted or top-dose-only effect, or another doubt; inactive means no such curve, though single readings can be large or run the other way
Target sequence (P15428 whole entry, looked up): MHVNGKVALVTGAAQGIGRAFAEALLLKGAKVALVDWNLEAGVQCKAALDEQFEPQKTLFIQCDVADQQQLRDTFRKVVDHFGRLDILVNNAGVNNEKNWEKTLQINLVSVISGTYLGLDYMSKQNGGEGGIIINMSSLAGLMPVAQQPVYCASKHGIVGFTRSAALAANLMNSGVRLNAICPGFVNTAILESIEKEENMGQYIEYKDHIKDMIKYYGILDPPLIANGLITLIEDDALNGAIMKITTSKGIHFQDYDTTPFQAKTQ
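NADH formation kinetics: reaction with 30 uM PGE2 and 1 mM NAD+ (final), 20 nM enzyme, Tris-HCl pH 8 with Tween 20, after 15 min compound preincubation at room temperature. Fluorescence change, last versus first of five reads.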
Numbers stand for hits; 0 = inactive; ? = inconclusive; - = no result shown; [ ] = another dose, or the depositor's remark. Unless noted, the call rests on the fitted dose curve; in most records, active means well fitted curve in the direction sought with a large enough effect; inconclusive means small, poorly fitted or top-dose-only effect, or another doubt; inactive means no such curve, though single readings can be large; an effect the other way counts as inactive or inconclusive.

SMILES | Tau fluor counter | Tau ThT inhib | ALDH1A1 inh | Tau fibril FP | NPSR antagonist | HPGD inh
COc1cc(C=O)ccc1O | 0 | 0 | 25.1µM | 0 | - | 0
COc1cc(C(CC(=O)Nc2ccc(F)cc2F)N2Cc3ccccc3C2=O)cc(OC)c1OC (stereo not drawn) | 0 | 0 | - | 0 | - | -
Cc1ccc(-n2nnnc2C(Cl)c2nnnn2-c2ccc(C)cc2)cc1 | 0 | 20µM | 0 | ? | 0 | 5µM
Cc1ccc(S(=O)(=O)N=Nc2c(O)[nH]c3cc(O)c(C(=O)O)cc23)cc1 | - | - | 0[13.5 µM] | - | - | 0
Cc1cc(C)nc(SCC(=O)N2CCOCC2)n1 | 0 | 0 | 0 | 0 | 0 | 0
COCCN(C(=S)Nc1cc(C)cc(C)c1)C(C)c1ccco1 (stereo not drawn) | 0 | 0 | 0 | 0 | 0 | -
CC(C)(C)c1ccc(-c2noc(CCC(=O)NCC3CCCO3)n2)cc1 (stereo not drawn) | 0 | 0 | 0 | 0 | 0 | 13µM
Cc1ccccc1OCC(=O)Nc1ccccc1-c1ccccc1 | 0 | ? | 8.9µM | 0 | 0 | 0
O=C(CCc1ccc(S(=O)(=O)N2CCOCC2)cc1)N/N=C/c1ccc(O)c(O)c1O | 0 | 25.1µM | 12.6µM | ? | 0 | ?
O=C(CNC(=S)NC(=O)c1ccc(F)cc1)c1ccccc1 | 0 | 0 | ? | ? | 0 | 0
Cc1cc(C)c2cc3c(N)c(C(=O)N4CCc5ccccc5C4)sc3nc2c1 | ? | ? | 0 | 0 | 0 | 7.1µM
CCCNC(=O)OC[C@H]1O[C@@H](CCO/N=C2/[C@H]3O[C@@H]3[C@@H](O)[C@H]3[C@H]2CCn2c(=O)n(-c4ccccc4)c(=O)n23)C=C[C@@H]1Oc1ccc(OC)cc1 | 0[11.6 µM] | 0[11.5 µM] | 0[13.5 µM] | 0[11.6 µM] | - | -
CC(C)[C@H](NC(=O)OC(C)(C)C)c1nnc(SCC(=O)Nc2ccc(Br)cc2)o1 | 0 | 0 | ? | 0 | 0 | 0
c1ccc(CSc2n[nH]c(-c3ccco3)n2)cc1 | 0 | 0 | 0 | 0 | 0 | 12.6µM
O=C(NCc1ccc(Cl)cc1)C1CCN(S(=O)(=O)c2cc([N+](=O)[O-])ccc2Cl)CC1 | ? | 0 | 1.41µM | 0 | 0 | 0
Cc1ccc2[nH]c(C)cc(=O)c2c1 | 0 | 0 | ? | 0 | - | 0
CCCC(O)(CCC)C(=O)NN(C(=O)CCl)c1ccccc1 | 0 | 0 | 25µM | 0 | 0 | 0
O=C(CSc1nc2ncc(Cl)cc2[nH]1)c1ccc2c(c1)OCO2 | 0 | - | - | ? | 0 | -
O=c1c(Cl)c(Cl)cnn1Cc1nnc(-c2ccccc2Br)o1 | 0 | ? | 3.55µM | ? | 0 | -
Cc1ccc(OCCCCN2CCCC(C)C2)c([N+](=O)[O-])c1 (stereo not drawn) | 0 | 0 | 32µM | 0 | 0 | -
CCN(CC)S(=O)(=O)c1cccc(C(=O)NCCCn2ccnc2)c1 | 0 | 0 | - | 0 | 0 | -
O=C(c1ccco1)N1CCC2(CC1)CCN(c1cccc(-c3ccccc3)c1)CC2 | - | - | 28.2µM | - | - | 0
CC(C)Cn1c(SCc2nnc(-c3cccs3)o2)nc(O)cc1=O | 0 | 0 | 0 | 0 | 0 | 15.8µM
C=C1CC[C@@H]2O[C@@]2(C)CC[C@H]2[C@H]1CC2(C)C | 0 | 0 | 0 | 0 | - | 0
N#CC(c1ccc(F)cc1)c1ccc(C(=O)c2ccccc2)cc1 (stereo not drawn) | 0 | 0 | 0 | 0 | 0 | 14µM
SMILES | Tau fluor counter | Tau ThT inhib | ALDH1A1 inh | Tau fibril FP | NPSR antagonist | HPGD inh
COc1ccccc1N1CCN(c2nc3c(S(=O)(=O)c4ccccc4)nnn3c3ccc(Cl)cc23)CC1 | 0 | 0 | - | 0 | - | -
CC(Sc1nnnn1C)C(=O)NC1CCCc2ccccc21 (stereo not drawn) | 0 | 0 | 0 | 0 | 0 | -
CCOC(=O)C1CCN(C(=O)c2ccc3c(=O)n4nc(Nc5ccccc5)sc4nc3c2)CC1 | 0 | 0 | - | 0 | - | -
CCOc1ccc(-c2cc3c(=O)n(CC(=O)NCc4ccc(Cl)cc4)ccn3n2)cc1 | 0 | 0 | - | 0 | - | -
NCCSC1CC(=O)N(Cc2ccc(F)cc2)C1=O (stereo not drawn) | 0 | 0 | 2.2µM | 0 | 0 | -
Cc1cc(C)c2c(c1)NC(=O)C2(O)CC(=O)c1cccs1 (stereo not drawn) | 0 | ? | 0 | 0 | 0 | 0
CC(C)(O)C#Cc1ccc(C(=O)N2CCN(c3ccc([N+](=O)[O-])cc3)CC2)cc1 | 0 | ? | 20µM | 0 | 0 | -
CC(=O)N1CCCc2cc(S(=O)(=O)NC(C(=O)NCc3ccc(C)cc3)C(C)C)ccc21 (stereo not drawn) | 0 | 0 | ? | 0 | 0 | 0
COc1cc(C(=O)NCC(=O)OC(C)C(=O)Nc2ncc(Cl)cc2Cl)cc(OC)c1OC (stereo not drawn) | 0 | 0 | 0 | 0 | 0 | -
Cc1ccc2c(c1)C(=O)C(=O)N2CC(=O)OC(C)C | 0 | 0 | 0.079µM | 0 | 0 | 0
COc1cccc(C(=O)Nc2ccccc2OCc2cc(=O)n3cc(C)ccc3n2)c1 | 0 | 0 | - | 0 | - | -
O=C(CN1CCN(c2ccc(F)cc2)CC1)c1cccs1 | 0 | ? | 7.1µM | 0 | 0 | -
CC1CCC(C(C)C)C(OC(=O)COC(=O)c2cc(O)ccc2N)C1 (stereo not drawn) | 11.2µM[quencher] | 0 | ? | ? | 0 | ?
O=C(c1ccc2c(c1)N(Cc1cccc(Cl)c1)C(=O)c1ccccc1S2(=O)=O)N1CCN(c2ccccn2)CC1 | 0 | 0 | 20µM | 0 | 0 | -
CC(C)CC(=O)Nc1ccc(-c2cn3ccsc3n2)cc1 | 0 | ? | 0 | 0 | 0 | 25µM
COc1ccc2c(c1)C(=O)[C@H](OC(=O)NCCc1ccc(OC)c(OC)c1)[C@@H](c1ccc(OC)c(Br)c1)O2 | 0 | 0 | 0 | 0 | - | 0
COc1cc(CNc2ccc3[nH]c(=O)[nH]c3c2)ccc1OCC(=O)NC(C)(C)C | ? | 14µM | ? | ? | ? | ?
